rRNA inh HTS: inhibits bacterial ribosomal RNA function over humanized ribosomes. E. coli WT GFP vs humanized-ribosome RFP mutants, fluorescence, 24 h; active compounds read low; DMSO median 0, no signal -100. GFP signal change (wild-type ribosome), % (test concentration not listed). 350,000 tested, 1.6% active;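 active = significant combined selectivity score with lowered wild-type GFP, culture density cut under 30%, mutant RFP and density less affected; inactive = any of these conditions unmet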
CASP6 VEID inh: inhibitors of human caspase-6. purified caspase-6, Z-VEID-R110 cleavage fluorescence. 350,000 tested, 0.53% active. AID 686996. P55212. inhibition, % at 12.5 µM;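 active = mean inhibition across replicates at least about 35%, with every replicate also reaching that limit, limit read from the data; inconclusive = only one of the two criteria met; inactive = neither criterion met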;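 also: 0% = median of neutral control wells and 100% = no fluorescence left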
Target sequence (P55212 24-179 limits assumed): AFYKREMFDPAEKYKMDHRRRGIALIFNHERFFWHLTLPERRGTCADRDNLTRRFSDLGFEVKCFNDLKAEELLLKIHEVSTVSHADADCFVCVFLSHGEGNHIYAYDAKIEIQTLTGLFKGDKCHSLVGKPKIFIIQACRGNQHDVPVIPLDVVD
Target sequence (P55212 194-293 limits assumed): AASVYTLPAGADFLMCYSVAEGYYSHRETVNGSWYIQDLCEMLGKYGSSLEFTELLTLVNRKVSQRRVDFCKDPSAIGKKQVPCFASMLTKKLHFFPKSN
AF4-AF9 inh: MLL-AF4/AF9 protein interaction inhibition; P42568; AlphaScreen, biotin-AF4 peptide binding to FLAG-AF9; inhibition, % at 10 µM; 350,000 tested, 0.47% active; AID 651704;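 active = every replicate reaching a set inhibition limit, whatever the replicate mean, cut at about 25% in these data; inconclusive = mean inhibition reaches that limit but some replicates miss it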;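 also: 0% = plate neutral control median and 100% = total signal loss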
RAD52 inh: inhibitors of human RAD52 DNA annealing; recombinant RAD52 DNA annealing, FRET fluorescence; inhibition, % at 18.7 µM; 360,000 tested, 0.46% active; AID 651710;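 active = every replicate showing at least 50% inhibition; inconclusive = mean inhibition at least 50% but not in every replicate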
NSD2 HMT inh: blocks human histone methyltransferase NSD2; O96028; NSD2 peptide methylation, AlphaScreen, 120 min; inhibition, % at 12.5 µM; 310,000 tested, 0.54% active; in the data active = inhibition above about 50%
AID977621: growth inhibition of wild-type GFP E. coli, dose response, H69 mutant RFP, cherry-pick; shares compounds with rRNA inh HTS; E. coli wild-type GFP strain growth, fluorescence, 24 h; activity change, negative = inhibition at 50 µM; 1,900 tested, under 10 active; AID 977621;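 active = Wild-type ribosome reporter drop at least double the humanized mutant ribosome reporter drop, growth loss under a set limit; inconclusive = no clear call, values can overlap the other calls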;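 also: wild-type GFP and H69 mutant RFP strains grown together 50/50 in each well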
AID977628: E. coli growth inhibition, wild-type GFP versus h24 humanized RFP strain, dose response, h24 mutant RFP vs wild-type GFP, cherry-pick | shares compounds with rRNA inh HTS | E. coli WT GFP strain growth, fluorescence, 24 h | activity change, negative = inhibition at 50 µM | 1,900 tested, under 10 active;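 active = compound lowering the normal-ribosome reporter at least twice as much as the humanized-ribosome reporter, growth loss under a set limit; inconclusive = no clear call, values can overlap the other calls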;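 also: wild-type GFP and h24 humanized RFP strains co-cultured 1 to 1 per well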
The depositor's hits bear a star; ? = inconclusive; · = no result given; ! = not active in a repeat. Shown are actives, neighbours in structure and some others; about 2.5% of the full set was active somewhere.

SMILES	rRNA inh HTS	CASP6 VEID inh	AF4-AF9 inh	RAD52 inh	NSD2 HMT inh	AID977621	AID977628
O=S(=O)(NCc1cc(-c2ccccc2)no1)c1ccccc1Cl	-21*	3	-2	-18	-2	-1.6	1
COc1ccc(CC(=O)Nc2cc(S(=O)(=O)Nc3ccc(OC)cc3)ccc2OC)cc1	-18*	-4	0	-29	-2	-15	-17
CCCN(Cc1ccco1)S(=O)(=O)c1ccc(OC)c(OC)c1	-20*	0	-2	-11	3	-10	-13
Cc1ccc(NC(=O)c2ccc([N+](=O)[O-])s2)cc1S(=O)(=O)N1CCOCC1	-40*	0	2	-11	1	?	-12
Cc1ccc(-c2ccc3c(c2)O[C@@H](CN(C)S(C)(=O)=O)[C@@H](C)CN([C@@H](C)CO)S3(=O)=O)cc1	-6	-3	1	12	·	·	·
CCCC(=O)Nc1ccc2c(c1)C(=O)N(C)[C@@H]1CC[C@@H](CC(=O)NCCc3ccccc3)O[C@@H]1CO2	2	-1	-1	-8	·	·	·
CCC1CCCCN1C(=O)CSc1nnc(-c2cccc(Cl)c2)o1 (centres undefined)	-26*	1	-1	-8	·	-12	-15
Cc1ccc(NC(=O)CN(C)CC(=O)Nc2ccc(F)c(Cl)c2)cc1	-52	1	-1	-9	5	·	·
Cn1c(=O)c2c(ncn2CC(O)CNc2ccc(F)cc2)n(C)c1=O (centres undefined)	-27*	-2	-6	-7	-3	-10	-5.4
C/C=C/c1ccc([C@@H]2[C@@H](CO)N(C(=O)CN(C)C)C23CN(C(=O)C2CCC2)C3)cc1	0	-4	2	-10	·	·	·
CC(C)C#Cc1cnc2c(c1)C(=O)N([C@@H](C)CO)C[C@@H](C)[C@H](CN(C)C(=O)c1ccccc1F)O2	-3	0	0	3	·	·	·
CN(C)C(=O)C[C@@H]1CC[C@@H]2[C@H](COc3ccc(NC(=O)c4ccc(F)cc4)cc3C(=O)N2C)O1	4	-4	-2	-2	·	·	·
Cc1ccccc1S(=O)(=O)NCC[C@@H]1CC[C@H](NC(=O)C2CCCCC2)[C@H](CO)O1	0	2	-1	-1	·	·	·
CC(C)OC(=O)C[N+](C)(C)CCN1C(=O)C2C(c3ccccc3)C=CC(c3ccccc3)C2C1=O (centres undefined)	-34*	-5	2	3	-3	-13	-14
CCOC(=O)C(CC)Sc1cc(C)nc2ccc(OC)cc12 (centres undefined)	-30*	-2	-2	-2	1	-12	·
COc1ccc(CNC(=S)Nc2ccc3nc(N4CCOCC4)cc(C)c3c2)cc1	-31	0	-2	-9	-3	·	·
O=C(Nc1ccc(Nc2ccccc2)cc1)c1c(Cl)cccc1Cl	-34*	5	4	18	0	-16	·
C/C=C/c1ccc2c(c1)O[C@@H](CN(C)C(=O)Nc1ccc(C(F)(F)F)cc1)[C@H](C)CN([C@H](C)CO)S2(=O)=O	0	0	3	16	·	·	·
COc1cccc(C(=O)NC(C)c2ccc(Br)cc2)c1 (centres undefined)	-27*	2	-1	-8	-5	-15	-11
CCCC#Cc1ccc([C@H]2[C@@H](CO)N3CCCCN(Cc4cccnc4)C[C@@H]23)cc1	4	-1	-1	-24	·	·	·
CCCC[n+]1ccn(-c2nc3ccccc3nc2[N-]S(=O)(=O)c2cccs2)c1	-26*	3	1	-11	-3	·	-8.4
CCOC(=O)c1c(C)nsc1NCc1ccccc1	-29*	-1	·	-11	·	-24	·
CC1CN(c2ccc([N+](=O)[O-])c(NCCOc3ccccc3)c2)CC(C)N1 (centres undefined)	6	-5	7	3	21	·	·
Cc1ccc(Cl)cc1NC(=O)C1CCCC1	·	·	·	·	1	·	·
COc1ccc(-c2cc(C(=O)O)nc3ccc4ccccc4c23)cc1OC	-29*	0	1	-11	-1	-17	·
SMILES	rRNA inh HTS	CASP6 VEID inh	AF4-AF9 inh	RAD52 inh	NSD2 HMT inh	AID977621	AID977628
COC(=O)c1sccc1NC(=O)Cc1ccc(OC)cc1	-27*	2	-3	-2	-3	-15	·
Cc1cc(C(=O)Nc2cccc3c2O[C@H](CN(C)S(=O)(=O)c2ccc(Cl)cc2)[C@H](C)CN([C@@H](C)CO)C3=O)n(C)n1	-24*	2	1	-16	·	-20	?
COc1cccc(C(=O)C2CCCN(C/C=C/c3ccccc3OC)C2)c1 (centres undefined)	-29*	3	2	-32	2	?	?
O=C(Cc1cccc2ccccc12)Nc1ccccc1C(=O)O	-35*	2	·	-2	0	-12	·
COc1ccc(OC)c2c1C(=O)c1ccccc1C2=O	·	·	·	·	-2	·	·
CCOC(=O)C(C)Sc1nc(N2CCOCC2)c2c(c1C#N)CC(C)(C)OC2 (centres undefined)	-29*	2	-1	-13	-3	-11	-10
CCCC#Cc1ccc([C@H]2[C@@H](CO)N(C(C)=O)[C@H]2CNC(=O)C2CCCC2)cc1	1	2	-3	-71	·	·	·
COC(=O)c1sc(-c2ccc(C(C)(C)C)cc2)cc1NC(=O)c1ccccc1C(=O)O	-17*	12	0	-19	35	-21	·
O=C(Nc1cc(S(=O)(=O)N2CCOCC2)ccc1N1CCOCC1)c1ccc([N+](=O)[O-])s1	-18*	2	6	-4	0	?	-1.9
Cc1ccc(Cl)cc1N1CCN(S(C)(=O)=O)CC1	-35*	-4	-30	-12	4	·	?
CC(C)NC(=O)N(C)C[C@H]1Oc2ccc(NS(C)(=O)=O)cc2CC(=O)N(C)C[C@@H]1C	3	·	·	·	·	·	·
COCC(C)NC(=O)c1nn(Cc2ccccc2)c(=O)c2ccccc12 (centres undefined)	-13*	-2	1	-2	-2	-18	-2.4
O=C(Nc1ccc(S(=O)(=O)Nc2nccs2)cc1)C1CC(=O)N(c2ccc(Cl)cc2)C1 (centres undefined)	0	-1	-14	1	2	·	·
COc1cc(NC(=O)c2ccc(Cl)cc2)c(OC)cc1NC(=O)CN1CCCCC1	-26*	0	0	5	11	-11	-10
COc1ccc2c3c(n(C)c2c1)[C@@H](CO)N(C(=O)C1CCCC1)CC31CN(C)C1	2	-4	9	2	·	·	·
CCc1cc(C(=O)N2CCCC(C(=O)c3cccc4ccccc34)C2)n(C)n1 (centres undefined)	-26*	2	-3	-15	3	-6.8	·
COc1ccc(C(=O)NCCC2=CCCCC2)cc1[N+](=O)[O-]	-22*	2	-1	-13	-3	-13	-10
CNC[C@@H]1Oc2cc(C#Cc3ccncc3)ccc2S(=O)(=O)N([C@H](C)CO)C[C@@H]1C	3	·	-3	·	·	·	·
CCCN1C[C@H](C)[C@H](OC)CN(C)C(=O)c2cc(NC(=O)Nc3cccc(OC)c3)ccc2OC[C@H]1C	1	·	·	·	·	·	·
CN(C)C(=O)c1cccc(-c2ccc([C@H]3[C@@H](CO)N4CCCCN(C(=O)C5CCCC5)C[C@H]34)cc2)c1	·	0	-3	25	·	·	·
Cc1cccc(S(=O)(=O)N2C[C@@H]3N[C@H](C2)C3c2ccc(-c3ccncc3)cc2)c1 (some centres undefined)	1	-1	-5	12	·	·	·
CCN(c1ccccc1)S(=O)(=O)c1ccc(Cl)c(C(=O)NCc2ccco2)c1	-21*	2	2	-47	1	-19	·
